Source: PubChem BioAssay (NCI)
This is part of a sample that, as a whole, favours compounds with a hit. Of some 83,000 tested, about 20% had one in any assay.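 For each line, cells grew in 96-well plates with the test compound present at a single concentration for 48 hours.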 Values without a mark were called inactive. The source made the active and inactive calls. Rule for the calls: active = growth percent below 10; inactive = the rest.

tested on: NCI/ADR-RES ovarian; assay: NCI-60 one-dose screen, 48 h (100 = growth as untreated, 0 = no growth, -100 = all killed); details: 10 µM

Structure (SMILES)	growth
O=C1/C(=C/c2ccc(O)cc2)Oc2ccc(Cl)cc21	87.3%
COc1cc(C(=O)n2nc(N)c3c(C)cc(C)nc32)cc(OC)c1OC	60.8%
C#Cc1ccc(-n2c(/C=C/c3cc(OC)c(OC)c(OC)c3)nc3ncccc3c2=O)cc1	54.6%
COC(=O)[C@]12CC[C@@H](C)[C@H](C)[C@@H]1C1=CC[C@@H]3[C@@]4(C)C[C@@H](O)[C@H](O)[C@@](C)(CO)[C@@H]4[C@H](O)C[C@@]3(C)[C@]1(C)CC2	-22.8% (active)
Oc1ccccc1-c1nnc(Cn2c(Cc3cccc4ccccc34)nc3ccccc32)o1	93.8%
COc1ccc(-c2nc(SCC(=O)c3ccc(Br)cc3)[nH]c(=O)c2C#N)cc1	110%
COc1ccc(C2C=C(c3ccc(Cl)c(Cl)c3)N=C3SC(C)=CN32)cc1 (stereo not drawn)	107%
CCOc1nc(-c2ccccc2)cc2c(O)c(C(=O)NC(C)C)[nH]c(=O)c12	96.8%
S=c1c2ncccc2c(-c2ccccn2)nn1Cc1ccccn1	103%
Nc1cc(O)cc(O)c1	99.7%
COc1c(-c2c3sc(=O)[nH]c3nc3c2c(=O)[nH]n3C(C)C)cc2c(c1OC)OCO2	99.8%
Cc1c(C(=O)N[C@H](CO)Cc2ccccc2)[nH]c2ccc(Cl)cc2c1=O	108%
COc1cc(Cn2c(-c3ccccc3)c(Cl)c3c2-c2oncc2CC3)cc(OC)c1	47.6%
C/C=C\COc1cc(C)c(Cl)cc1Cl	115%
CCOC(=O)CNC(=O)Nc1ccc(Oc2ccc(NC(=O)NCC(=O)OCC)cc2)cc1	101%
c1ccc(CNc2nc(Nc3ccc(-c4nc5ccccc5[nH]4)cc3)c3cn[nH]c3n2)cc1	6.33% (active)
c1ccc(COCC[P+](c2ccccc2)(c2ccccc2)c2ccccc2)cc1	81.8%
CCOC(=O)C1=C(Nc2ccc(OC)cc2)C(N)=NC1=N	28.4%
NC(=O)C1CCCN(Cc2c[nH]c3ccccc23)C1 (stereo not drawn)	94.8%

Structure (SMILES)	growth
CC(=O)n1nc(C(=O)OC(C)(C)C)c2cc(F)c(F)cc21	98.3%
Cc1cc(Cl)ccc1Nc1nc(C(F)(F)F)ccc1C(=O)N/N=C/c1ccccc1Cl	8.31% (active)
CN1/C(=C\C(I)C(I)C2=[N+](C)c3ccccc3C2(C)C)C(C)(C)c2ccccc21 (stereo not drawn)	73%
N#C/C(=C/c1cc([N+](=O)[O-])ccc1Cl)C(N)=O	98.2%
CCCCCCCCCCCC(=O)NCCCN(C)C	98.7%
CCc1nn2c(-c3cc(OC)c(OC)c(OC)c3)c(-c3cc(OC)c(OC)c(OC)c3)nc2s1	81.7%
CCN1CCN(c2nc(NNC(=O)c3cccc(OC)c3)nc(N3CCN(C(c4ccccc4)c4ccccc4)CC3)n2)CC1	76.2%
CCCCOCCOCCOCc1cc2c(cc1Br)OCO2	111%
CCCCCCCCCCCCCC[n+]1ccccc1	73.3%
Cc1cc(C)c2nc(C)c(C)[n+]([O-])c2c1	104%
Clc1cc(Cl)c(OCCCCCCN2CCNCC2)c(Cl)c1	75.8%
COc1ccc(NC(=O)c2sc3nc4c(cc3c2N)C(O)CCC4)cc1 (stereo not drawn)	102%
Cc1cc(C(C)(C)CC(C)(C)C)ccc1OCCOCC[N+](C)(C)Cc1ccccc1	103%
CCCCCC(=O)N1c2ccccc2NC2=C(C(=O)CC(c3ccc(OC)c(OC)c3)C2)C1c1ccc(C(F)(F)F)cc1 (stereo not drawn)	58.7%
COc1cc(C2C(C#N)=C(c3c[nH]c4ccccc34)Nc3nc(N)[nH]c(=O)c32)cc(OC)c1OC (stereo not drawn)	100%
COc1ccc(-c2nc(-c3nc4ccc(C)cc4[nH]3)c3ccccn23)cc1	22.6%
COCCOC(=O)NC(=O)Nc1ccc(/C(=N/O)c2ccc(Cl)cc2)cc1	-3.69% (active)
CCN(CCCNC(=O)Cc1cc(=O)oc2cc(N(C)C)ccc12)CCNc1ccnc2cc(Cl)ccc12	109%
CC(C)c1ncc(CO)n1Cc1c(Cl)cccc1Cl	110%
